The text below walks through data of article PMC7862700, “An all-to-all approach to the identification of sequence-specific readers for epigenetic DNA modifications on cytosine”.

Common to all, as to test: DAPPL (digital affinity profiling via proximity ligation, sequencing); 10 mM Tris-HCl pH 7.5, 50 mM NaCl, 1 mM DTT, 4% glycerol, room temperature, 30 min; GST-TFs on glutathione beads, 16-mer random dsDNA library, 0.1% formaldehyde crosslink after washing; high values mean tight binding
Holding throughout (conditions): protein: recombinant; tags: N-terminal GST; dsDNA, one strand shown

One test deals with T1, FLI1 (Homo sapiens, UniProt Q01543 1-452).
T1 sequence: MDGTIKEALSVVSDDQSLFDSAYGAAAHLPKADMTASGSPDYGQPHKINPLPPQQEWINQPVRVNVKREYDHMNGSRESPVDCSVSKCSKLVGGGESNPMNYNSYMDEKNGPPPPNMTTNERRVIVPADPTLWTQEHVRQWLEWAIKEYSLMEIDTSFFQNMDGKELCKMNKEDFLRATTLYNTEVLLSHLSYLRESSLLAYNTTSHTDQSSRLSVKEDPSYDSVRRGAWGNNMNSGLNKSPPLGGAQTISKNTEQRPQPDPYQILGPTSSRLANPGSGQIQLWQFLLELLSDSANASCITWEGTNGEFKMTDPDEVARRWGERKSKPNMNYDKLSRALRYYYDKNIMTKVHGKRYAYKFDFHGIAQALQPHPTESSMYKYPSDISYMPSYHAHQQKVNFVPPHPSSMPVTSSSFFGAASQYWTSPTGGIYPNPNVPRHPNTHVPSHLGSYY
In short, it runs like this: (§1)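 Binding signal is each hexamer's read frequency for a factor divided by its frequency in the tag-only sample. The factors were GST-fused human transcription factors from yeast, captured on glutathione beads, DNA-barcoded and pooled with that sample. Pools were incubated with 200 nmole of a random double-stranded 16-mer DNA library in Tris/NaCl/DTT/glycerol buffer at room temperature for 30 min, then washed, crosslinked with 0.1% formaldehyde, proximity-ligated with BsaI/T4 ligase (1 h, 37 °C), PCR-amplified and sequenced on an Illumina NextSeq500.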

A further test deals with T2, ELK1 (Homo sapiens, UniProt P19419 1-428).
T2 sequence: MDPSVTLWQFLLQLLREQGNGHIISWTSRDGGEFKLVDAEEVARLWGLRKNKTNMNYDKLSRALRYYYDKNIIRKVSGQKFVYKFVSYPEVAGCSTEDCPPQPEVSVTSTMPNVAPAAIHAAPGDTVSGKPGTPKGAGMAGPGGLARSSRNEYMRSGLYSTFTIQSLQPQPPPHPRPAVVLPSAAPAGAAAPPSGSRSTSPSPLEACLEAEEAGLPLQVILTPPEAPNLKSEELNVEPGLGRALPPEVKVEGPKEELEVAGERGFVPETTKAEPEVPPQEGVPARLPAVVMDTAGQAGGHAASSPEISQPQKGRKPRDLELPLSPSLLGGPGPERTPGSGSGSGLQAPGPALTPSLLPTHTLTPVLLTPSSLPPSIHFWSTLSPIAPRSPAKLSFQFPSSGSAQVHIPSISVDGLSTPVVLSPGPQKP
In short, it runs like this:
as §1

Another test has as its target T3, GABPA (Homo sapiens, UniProt Q06546 1-454).
T3 sequence: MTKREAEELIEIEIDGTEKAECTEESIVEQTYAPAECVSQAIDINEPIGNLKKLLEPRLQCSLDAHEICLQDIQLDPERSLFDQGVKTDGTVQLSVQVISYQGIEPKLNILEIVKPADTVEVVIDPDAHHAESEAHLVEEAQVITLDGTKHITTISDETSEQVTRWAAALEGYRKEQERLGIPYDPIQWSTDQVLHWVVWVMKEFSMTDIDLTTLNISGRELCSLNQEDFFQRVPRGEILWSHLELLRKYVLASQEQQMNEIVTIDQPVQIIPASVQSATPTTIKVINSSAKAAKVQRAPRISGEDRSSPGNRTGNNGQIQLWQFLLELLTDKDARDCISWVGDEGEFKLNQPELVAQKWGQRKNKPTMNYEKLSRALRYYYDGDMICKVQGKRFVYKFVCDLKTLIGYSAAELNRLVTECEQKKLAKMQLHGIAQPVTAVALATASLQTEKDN
In short, it runs like this: as §1

A further test deals with T4, ERG (Homo sapiens, UniProt P11308 1-479).
T4 sequence: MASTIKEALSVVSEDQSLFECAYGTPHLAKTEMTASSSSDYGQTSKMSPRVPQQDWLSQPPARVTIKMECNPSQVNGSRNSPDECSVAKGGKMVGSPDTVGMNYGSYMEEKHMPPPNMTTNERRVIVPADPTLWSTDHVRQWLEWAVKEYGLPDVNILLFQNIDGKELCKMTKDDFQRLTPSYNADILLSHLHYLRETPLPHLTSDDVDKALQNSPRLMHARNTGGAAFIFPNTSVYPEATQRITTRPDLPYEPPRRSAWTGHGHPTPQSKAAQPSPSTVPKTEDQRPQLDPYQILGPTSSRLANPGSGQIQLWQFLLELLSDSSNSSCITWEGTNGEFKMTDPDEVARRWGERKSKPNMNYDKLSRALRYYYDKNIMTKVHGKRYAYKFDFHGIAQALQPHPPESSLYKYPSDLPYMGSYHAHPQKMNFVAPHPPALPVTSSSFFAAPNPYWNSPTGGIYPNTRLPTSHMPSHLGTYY
In short, it runs like this: as §1

A further test addresses ELF1 (Homo sapiens, UniProt P32519 1-619). The procedure, abridged: as §1
The target of another test is SPI1 (Homo sapiens, UniProt P17947 1-270). In short, it runs like this: as §1
The target in a further test is SPIB (Homo sapiens, UniProt Q01892 1-262). The procedure, abridged:
as §1

The target of the next test is T5, ELK3 (Homo sapiens, UniProt P41970 1-407).
T5 sequence: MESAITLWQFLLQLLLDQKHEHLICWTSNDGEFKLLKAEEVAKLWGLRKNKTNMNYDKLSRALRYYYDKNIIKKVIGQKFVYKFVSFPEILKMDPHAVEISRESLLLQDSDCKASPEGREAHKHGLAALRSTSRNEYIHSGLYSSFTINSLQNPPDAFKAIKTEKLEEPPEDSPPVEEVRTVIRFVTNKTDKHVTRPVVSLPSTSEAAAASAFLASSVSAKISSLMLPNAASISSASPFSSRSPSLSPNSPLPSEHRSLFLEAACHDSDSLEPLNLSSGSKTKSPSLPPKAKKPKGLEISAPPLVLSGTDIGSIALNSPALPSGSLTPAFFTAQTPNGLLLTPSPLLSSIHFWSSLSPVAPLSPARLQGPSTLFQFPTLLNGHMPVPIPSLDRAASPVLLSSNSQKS
In short, it runs like this:
as §1

A further test concerns the target T6, FEV (Homo sapiens, UniProt Q99581 1-238).
T6 sequence: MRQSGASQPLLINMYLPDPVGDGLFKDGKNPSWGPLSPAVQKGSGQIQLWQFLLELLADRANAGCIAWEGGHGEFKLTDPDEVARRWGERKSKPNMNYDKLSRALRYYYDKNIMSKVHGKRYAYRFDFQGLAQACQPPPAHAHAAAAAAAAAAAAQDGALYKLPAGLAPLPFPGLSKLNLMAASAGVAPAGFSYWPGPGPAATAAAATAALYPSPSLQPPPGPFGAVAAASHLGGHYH
In short, it runs like this:
as §1

The target in a further test is ETV5 (Homo sapiens, UniProt P41161 1-510). In short, it runs like this: as §1
ETV5, sequence (P41161 whole entry): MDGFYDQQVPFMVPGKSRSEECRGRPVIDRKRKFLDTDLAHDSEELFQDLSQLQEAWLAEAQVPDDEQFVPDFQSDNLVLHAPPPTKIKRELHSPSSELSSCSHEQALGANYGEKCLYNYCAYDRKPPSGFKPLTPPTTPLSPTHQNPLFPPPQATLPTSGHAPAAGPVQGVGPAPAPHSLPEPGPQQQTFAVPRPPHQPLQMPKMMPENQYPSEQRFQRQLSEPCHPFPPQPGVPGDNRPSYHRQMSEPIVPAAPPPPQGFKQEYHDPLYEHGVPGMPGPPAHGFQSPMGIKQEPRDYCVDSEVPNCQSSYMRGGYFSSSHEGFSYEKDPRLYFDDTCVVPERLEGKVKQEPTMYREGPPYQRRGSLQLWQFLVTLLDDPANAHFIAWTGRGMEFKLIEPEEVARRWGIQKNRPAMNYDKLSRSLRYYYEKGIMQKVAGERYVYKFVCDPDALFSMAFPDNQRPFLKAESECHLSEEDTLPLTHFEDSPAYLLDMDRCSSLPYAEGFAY
The next test deals with T7, SPIC (Homo sapiens, UniProt Q8N5J4 1-248).
T7 sequence: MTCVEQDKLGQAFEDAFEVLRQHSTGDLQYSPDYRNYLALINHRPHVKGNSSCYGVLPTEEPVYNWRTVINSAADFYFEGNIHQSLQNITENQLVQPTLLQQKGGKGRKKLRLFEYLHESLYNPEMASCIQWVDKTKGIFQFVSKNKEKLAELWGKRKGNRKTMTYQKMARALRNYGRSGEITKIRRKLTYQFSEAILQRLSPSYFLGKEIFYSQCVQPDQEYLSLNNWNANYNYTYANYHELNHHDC
In short, it runs like this:
as §1

The next test concerns the target ELF4 (Homo sapiens, UniProt Q99607 1-663). The procedure, abridged:
as §1

The next test has as its target T8, ELK4 (Homo sapiens, UniProt P28324-2 1-405).
T8 sequence: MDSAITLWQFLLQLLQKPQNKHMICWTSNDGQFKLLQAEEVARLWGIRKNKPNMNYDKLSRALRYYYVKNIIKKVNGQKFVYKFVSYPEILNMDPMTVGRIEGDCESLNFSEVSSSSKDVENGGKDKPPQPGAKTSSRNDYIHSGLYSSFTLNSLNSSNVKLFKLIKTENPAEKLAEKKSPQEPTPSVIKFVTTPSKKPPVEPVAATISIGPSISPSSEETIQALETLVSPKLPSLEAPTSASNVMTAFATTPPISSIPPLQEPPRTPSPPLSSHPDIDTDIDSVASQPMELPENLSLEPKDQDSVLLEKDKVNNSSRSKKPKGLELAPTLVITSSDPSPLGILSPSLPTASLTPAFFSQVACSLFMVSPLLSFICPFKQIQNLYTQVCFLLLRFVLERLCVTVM
The procedure, abridged: as §1

For another test, the target named is T9, ETV2 (Homo sapiens, UniProt O00321 1-342).
T9 sequence: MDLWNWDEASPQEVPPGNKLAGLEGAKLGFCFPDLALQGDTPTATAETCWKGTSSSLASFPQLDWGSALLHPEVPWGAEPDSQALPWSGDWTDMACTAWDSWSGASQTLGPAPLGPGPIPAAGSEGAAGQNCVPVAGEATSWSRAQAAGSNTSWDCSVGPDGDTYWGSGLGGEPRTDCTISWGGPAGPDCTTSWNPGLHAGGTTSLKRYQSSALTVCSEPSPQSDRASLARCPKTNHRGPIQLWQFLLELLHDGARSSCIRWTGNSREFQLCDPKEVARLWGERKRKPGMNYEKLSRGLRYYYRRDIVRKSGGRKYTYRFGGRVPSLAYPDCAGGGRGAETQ
The procedure, abridged: as §1

In a further test the target is T10, ELF3 (Homo sapiens, UniProt P78545 1-371).
T10 sequence: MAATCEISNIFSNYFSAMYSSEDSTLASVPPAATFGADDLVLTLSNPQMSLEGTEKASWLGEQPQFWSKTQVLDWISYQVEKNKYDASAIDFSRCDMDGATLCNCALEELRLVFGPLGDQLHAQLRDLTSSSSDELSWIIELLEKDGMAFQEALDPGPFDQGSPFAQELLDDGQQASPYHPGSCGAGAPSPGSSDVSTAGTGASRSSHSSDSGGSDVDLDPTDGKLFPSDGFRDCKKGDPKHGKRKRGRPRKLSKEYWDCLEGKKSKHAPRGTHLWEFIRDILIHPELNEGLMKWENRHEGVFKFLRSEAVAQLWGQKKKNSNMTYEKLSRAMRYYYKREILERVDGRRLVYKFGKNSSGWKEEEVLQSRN
The procedure, abridged: as §1

The next test has as its target CRX (Homo sapiens, UniProt O43186 1-299). The procedure, abridged:
as §1

For the next test, the target named is ETV1 (Homo sapiens, UniProt P50549 1-477). In short, it runs like this:
as §1

In another test the target is T11, EHF (Homo sapiens, UniProt Q9NZC4 1-300).
T11 sequence: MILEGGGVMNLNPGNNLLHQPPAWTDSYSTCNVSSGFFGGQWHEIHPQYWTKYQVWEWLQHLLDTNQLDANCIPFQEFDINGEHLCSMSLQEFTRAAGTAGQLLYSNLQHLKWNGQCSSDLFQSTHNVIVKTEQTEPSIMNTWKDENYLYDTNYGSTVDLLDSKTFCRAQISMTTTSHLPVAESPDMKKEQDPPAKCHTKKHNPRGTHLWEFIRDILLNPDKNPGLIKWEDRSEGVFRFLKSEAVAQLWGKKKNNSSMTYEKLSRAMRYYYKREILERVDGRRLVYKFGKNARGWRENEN
The procedure, abridged:
as §1

SPIB, sequence (Q01892 whole entry): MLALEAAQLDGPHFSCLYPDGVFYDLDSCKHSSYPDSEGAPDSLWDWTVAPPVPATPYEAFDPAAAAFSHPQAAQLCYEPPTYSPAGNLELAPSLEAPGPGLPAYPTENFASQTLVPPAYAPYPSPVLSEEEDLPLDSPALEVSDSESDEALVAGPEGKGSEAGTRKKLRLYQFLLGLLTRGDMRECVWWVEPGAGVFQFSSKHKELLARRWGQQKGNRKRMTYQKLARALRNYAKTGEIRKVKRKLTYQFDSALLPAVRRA
ELF4, sequence (Q99607 whole entry): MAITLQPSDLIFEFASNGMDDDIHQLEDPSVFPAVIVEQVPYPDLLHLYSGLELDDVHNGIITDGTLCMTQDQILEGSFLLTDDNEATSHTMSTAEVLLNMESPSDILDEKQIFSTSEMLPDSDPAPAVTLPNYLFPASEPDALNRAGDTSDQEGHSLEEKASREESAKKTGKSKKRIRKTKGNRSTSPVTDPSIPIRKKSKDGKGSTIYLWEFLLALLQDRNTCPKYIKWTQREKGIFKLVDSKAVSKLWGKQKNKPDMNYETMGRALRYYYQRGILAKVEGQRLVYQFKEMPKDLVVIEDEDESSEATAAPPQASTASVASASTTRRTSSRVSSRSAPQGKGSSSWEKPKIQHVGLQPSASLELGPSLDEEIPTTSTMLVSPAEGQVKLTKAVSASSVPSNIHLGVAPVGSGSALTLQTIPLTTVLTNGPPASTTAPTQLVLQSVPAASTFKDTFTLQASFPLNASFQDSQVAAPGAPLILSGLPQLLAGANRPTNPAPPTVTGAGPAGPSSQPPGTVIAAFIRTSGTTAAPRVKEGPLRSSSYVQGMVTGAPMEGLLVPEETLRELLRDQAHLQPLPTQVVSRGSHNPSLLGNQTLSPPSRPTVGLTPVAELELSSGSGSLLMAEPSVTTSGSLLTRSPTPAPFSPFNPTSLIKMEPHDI
ELF1, sequence (P32519 whole entry): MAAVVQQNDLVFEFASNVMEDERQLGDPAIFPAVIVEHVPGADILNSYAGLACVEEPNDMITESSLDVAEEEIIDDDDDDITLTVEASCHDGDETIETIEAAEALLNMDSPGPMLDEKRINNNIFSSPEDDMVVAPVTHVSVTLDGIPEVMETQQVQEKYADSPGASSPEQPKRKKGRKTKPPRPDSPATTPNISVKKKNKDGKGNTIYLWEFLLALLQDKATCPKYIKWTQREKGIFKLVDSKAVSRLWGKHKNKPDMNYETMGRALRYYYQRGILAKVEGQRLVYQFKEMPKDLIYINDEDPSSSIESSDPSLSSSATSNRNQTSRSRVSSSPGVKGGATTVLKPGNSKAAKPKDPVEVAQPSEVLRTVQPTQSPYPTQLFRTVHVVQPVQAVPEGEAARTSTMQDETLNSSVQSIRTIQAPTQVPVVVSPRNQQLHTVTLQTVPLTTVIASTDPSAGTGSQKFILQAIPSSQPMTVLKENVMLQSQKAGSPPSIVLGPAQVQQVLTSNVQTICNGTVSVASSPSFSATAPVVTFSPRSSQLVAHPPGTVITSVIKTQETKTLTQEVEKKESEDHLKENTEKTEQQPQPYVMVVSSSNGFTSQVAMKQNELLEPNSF
ETV1, sequence (P50549 whole entry): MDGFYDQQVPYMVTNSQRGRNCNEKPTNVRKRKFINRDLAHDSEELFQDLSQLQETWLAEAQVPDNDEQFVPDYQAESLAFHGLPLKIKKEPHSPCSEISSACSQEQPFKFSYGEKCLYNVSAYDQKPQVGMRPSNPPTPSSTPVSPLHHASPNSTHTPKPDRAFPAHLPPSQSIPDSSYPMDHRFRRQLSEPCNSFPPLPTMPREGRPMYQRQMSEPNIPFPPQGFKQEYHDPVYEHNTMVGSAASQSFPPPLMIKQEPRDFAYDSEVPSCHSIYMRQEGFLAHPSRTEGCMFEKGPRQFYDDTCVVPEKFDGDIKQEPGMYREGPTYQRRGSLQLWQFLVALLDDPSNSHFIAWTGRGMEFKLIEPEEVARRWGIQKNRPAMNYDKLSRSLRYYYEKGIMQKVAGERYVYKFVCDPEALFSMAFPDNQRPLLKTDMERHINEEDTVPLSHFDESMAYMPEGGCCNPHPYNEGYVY
CRX, sequence (O43186 whole entry): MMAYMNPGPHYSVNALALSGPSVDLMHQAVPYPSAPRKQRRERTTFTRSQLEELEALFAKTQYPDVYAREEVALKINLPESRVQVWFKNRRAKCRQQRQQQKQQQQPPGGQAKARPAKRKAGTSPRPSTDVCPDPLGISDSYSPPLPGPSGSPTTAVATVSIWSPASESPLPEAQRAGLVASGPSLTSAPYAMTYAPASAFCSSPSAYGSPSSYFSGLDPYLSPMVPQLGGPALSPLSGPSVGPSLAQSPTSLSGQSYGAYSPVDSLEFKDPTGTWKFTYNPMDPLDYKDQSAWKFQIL

With TTGCAG, the binding signal with FLI1 is 1.12 fold enrichment (6-mer frequency, TF over GST control); with ELK1 it was 1.19 fold enrichment (6-mer frequency, TF over GST control); in the test with GABPA, 1.15 fold enrichment (6-mer frequency, TF over GST control); with ERG, 1.15 fold enrichment (6-mer frequency, TF over GST control); in the test with ELF1, 1.16 fold enrichment (6-mer frequency, TF over GST control); with SPI1, 1.08 fold enrichment (6-mer frequency, TF over GST control). Besides, the binding signal with SPIB is 1.16 fold enrichment (6-mer frequency, TF over GST control); in the test with ELK3 it was 1.24 fold enrichment (6-mer frequency, TF over GST control); in the test with FEV, 1.08 fold enrichment (6-mer frequency, TF over GST control); with ETV5, 1.13 fold enrichment (6-mer frequency, TF over GST control); in the test with SPIC, 1.05 fold enrichment (6-mer frequency, TF over GST control); with ELF4, 1.09 fold enrichment (6-mer frequency, TF over GST control). Besides, the binding signal with ELK4 is 1.29 fold enrichment (6-mer frequency, TF over GST control); in the test with ETV2, 1.17 fold enrichment (6-mer frequency, TF over GST control); with ELF3, 1.13 fold enrichment (6-mer frequency, TF over GST control); with CRX, 1.1 fold enrichment (6-mer frequency, TF over GST control); with ETV1, 1.07 fold enrichment (6-mer frequency, TF over GST control).

As to TGCACG, the binding signal with FLI1 is 1.12 fold enrichment (6-mer frequency, TF over GST control); in the test with ELK1 it was 1.06 fold enrichment (6-mer frequency, TF over GST control); in the test with GABPA, 1.18 fold enrichment (6-mer frequency, TF over GST control); with ERG, 1.03 fold enrichment (6-mer frequency, TF over GST control); with ELF1, 1.16 fold enrichment (6-mer frequency, TF over GST control); in the test with EHF it was 1.22 fold enrichment (6-mer frequency, TF over GST control). Further, the binding signal in the test with SPI1 is 1.12 fold enrichment (6-mer frequency, TF over GST control); with SPIB, 1.23 fold enrichment (6-mer frequency, TF over GST control); with ELK3, 1.15 fold enrichment (6-mer frequency, TF over GST control); with FEV it was 1.15 fold enrichment (6-mer frequency, TF over GST control); in the test with ETV5, 1.14 fold enrichment (6-mer frequency, TF over GST control); with SPIC it was 1.03 fold enrichment (6-mer frequency, TF over GST control). The binding signal with ELF4 is 1.13 fold enrichment (6-mer frequency, TF over GST control); in the test with ELK4, 1.24 fold enrichment (6-mer frequency, TF over GST control); in the test with ETV2, 1.22 fold enrichment (6-mer frequency, TF over GST control); with ELF3, 1.26 fold enrichment (6-mer frequency, TF over GST control); in the test with ETV1, 1.06 fold enrichment (6-mer frequency, TF over GST control).
